Among the test systems are K-562 leukemia; MALME-3M melanoma; MDA-MB-231 breast; RXF 393 renal; SF-268 CNS; SF-295 CNS; SF-539 CNS; UACC-257 melanoma; M14 melanoma; DU-145 prostate.
Holding throughout (test): NCI-60 one-dose screen, 48 h (100 = growth as untreated, 0 = no growth, -100 = all killed)
Conditions in all cases: 10 µM unless noted

This is part of a sample that, as a whole, favours compounds with a hit. Of some 83,000 tested, about 20% had one in any assay.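 Cell lines were cultured in 96-well plates, exposed to a single compound concentration, and assessed for percent growth 48 hours later.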 A number with no mark means an inactive call. Calls of active or inactive are those of the source. Rule for the calls: active = growth percent below 10; inactive = the rest.

Turning to `CC1SC(c2ccc(Cl)cc2)N(CCc2cccs2)C1=O` (stereo not drawn), the growth with K-562 leukemia was 7.81% (active); in the test with MALME-3M melanoma it was -32.8% (active); with MDA-MB-231 breast, -4.43% (active); in the test with RXF 393 renal it was -35.7% (active); in the test on SF-268 CNS, 14.3%; with SF-295 CNS it was -2.2% (active). The values for the growth with SF-539 CNS, in the test on UACC-257 melanoma and in the test on M14 melanoma were -49.7% (active), -28.7% (active) and -12.8% (active), respectively.
Take `O=S(=O)(OCCO)c1ccccc1`: the growth is 112% in the test with DU-145 prostate; 105% in the test with MALME-3M melanoma; 97.2% with MDA-MB-231 breast; 98.1% with RXF 393 renal; 102% in the test with SF-268 CNS; 93.1% in the test on SF-295 CNS. The growth in the test with SF-539 CNS is 106%; in the test with UACC-257 melanoma, 103%; in the test with M14 melanoma, 109%.
For the molecule `Cc1cc[n+](CCc2ccccc2)cc1`, in the test on RXF 393 renal, the growth was 108%.
For the molecule `CON=C1C[C@]2(C[C@@H]3C[C@@H](C/C=C(\C)C[C@@H](C)/C=C/C=C4\CO[C@@H]5[C@H](O)C(C)=C[C@@H](C(=O)O3)[C@]45O)O2)O[C@H](/C(C)=C/C(C)C)[C@H]1C`, the growth with DU-145 prostate is 39.6%; in the test with MALME-3M melanoma it was 65.9%; with MDA-MB-231 breast it was 54%; in the test with RXF 393 renal, 47.2%; in the test with SF-268 CNS it was 58.3%; in the test on SF-295 CNS, 33%. Besides, the growth with SF-539 CNS is 85.1%; in the test on UACC-257 melanoma, 81.3%; in the test with M14 melanoma, 57.4%.
Take `CC(C)N1CCN(c2ccc(OC[C@H]3CO[C@](Cn4cncn4)(c4ccc(Cl)cc4Cl)O3)cc2)CC1`: the growth with DU-145 prostate was 111%; in the test on MALME-3M melanoma, 86.1%; in the test with MDA-MB-231 breast, 65.8%; in the test on RXF 393 renal, 74.7%; with SF-268 CNS, 102%; with SF-295 CNS, 89%. Further, the growth with SF-539 CNS is 79.4%; in the test on UACC-257 melanoma, -28.4% (active); in the test with M14 melanoma, 52.8%.
For `CCCCC/C=C\C/C=C/CCCCCCCCNC(=O)Nc1ccc([N+](=O)[O-])cc1`, the growth in the test on DU-145 prostate is 47.3%; with MALME-3M melanoma, 82.9%; in the test with MDA-MB-231 breast it was 77.8%; in the test on RXF 393 renal, 113%; with SF-268 CNS, 42.5%; with SF-295 CNS it was 56.4%. For the same molecule, the growth is 107% in the test on SF-539 CNS, 98.9% in the test on UACC-257 melanoma and 77.9% with M14 melanoma.
For `COC(=O)c1ccc(C(=O)Nc2ccccc2N)cc1`, the growth in the test with DU-145 prostate was 80.2%; in the test on K-562 leukemia, 73.3%; with MDA-MB-231 breast it was 67.3%; in the test on RXF 393 renal, 86.8%; with SF-268 CNS, 65.4%; in the test on SF-539 CNS, 64.9%. Further, the values for the growth with UACC-257 melanoma and with M14 melanoma were 75.7% and 83.3%, respectively.
As for `CCOc1ccc(/C=N\N2CCCCCC2)cc1OCC`, the growth in the test on DU-145 prostate is 108%; in the test on MDA-MB-231 breast, 77.7%; in the test on RXF 393 renal, 103%; with SF-268 CNS, 102%; in the test on SF-295 CNS, 104%; in the test on SF-539 CNS, 97.2%. Also, the figures for the growth in the test on UACC-257 melanoma and in the test on M14 melanoma were 96.2% and 105%, respectively.
Consider `Clc1ccc2c(N3CCN(c4ccnc(NC5CCCCC5)n4)CC3)ccnc2c1`, for which the growth in the test with DU-145 prostate was 62.4%; with K-562 leukemia, 7.08% (active); with RXF 393 renal, 57.6%; in the test on SF-268 CNS it was 71.6%; in the test with SF-295 CNS, 39.3%; in the test on SF-539 CNS, 53.5%. Moreover, the growth in the test on UACC-257 melanoma is 0.862% (active); in the test on M14 melanoma it was -43.7% (active).
As for `Cc1cc(O)cc2c1[C@H]1CC[C@]3(C)[C@@H](O)CC[C@H]3[C@@H]1C=C2`, the growth in the test with DU-145 prostate was 113%; with MDA-MB-231 breast, 80.9%; in the test with SF-268 CNS, 92.2%; in the test on SF-539 CNS, 98.4%; in the test on UACC-257 melanoma it was 85.2%; in the test with M14 melanoma it was 77.5%.
As to `Cn1c2ccc(Cl)cc2c2nn(C(=O)c3ccccc3)c(=O)nc21`, the growth in the test on DU-145 prostate was 114%; in the test with K-562 leukemia it was 110%; with MDA-MB-231 breast, 106%; with RXF 393 renal, 98.9%; in the test on SF-268 CNS, 104%; in the test with SF-539 CNS, 99.9%. Also, the growth in the test on UACC-257 melanoma is 128%; in the test with M14 melanoma, 98.9%.
In the case of `Cc1ccc(C(=O)O[C@H](C(=O)O)[C@H](OC(=O)c2ccc(C)cc2)C(=O)O)cc1`, in the test on MDA-MB-231 breast, the growth was 113%.
As for `CC(=O)OCC1OC([S-])C(OC(C)=O)C(OC(C)=O)C1OC(C)=O.[Au+].c1ccc(CN2[CH-]N(Cc3ccccc3)C(c3ccccc3)=C2c2ccccc2)cc1`, in the test with SF-295 CNS, the growth was -11.3% [4.75 µM] (active).
Turning to `O=C(c1ccccc1)C(Br)C(Br)c1cccc([N+](=O)[O-])c1` (stereo not drawn), the growth in the test with DU-145 prostate was 76%; with MALME-3M melanoma it was -43.1% (active); in the test with MDA-MB-231 breast it was 59.9%; with RXF 393 renal, -78.8% (active); in the test on SF-268 CNS it was 72.1%; in the test with SF-295 CNS, 88.5%. The growth was 38.1% with SF-539 CNS, 19.8% in the test with UACC-257 melanoma and 34.3% in the test on M14 melanoma.
As for `O=C1c2cc(S(=O)(=O)O)ccc2C(=O)c2c1cccc2[N+](=O)[O-]`, the growth with MALME-3M melanoma is 111%; in the test on MDA-MB-231 breast it was 112%; in the test on RXF 393 renal, 128%; in the test on SF-268 CNS, 108%; in the test on SF-295 CNS, 100%; in the test with SF-539 CNS it was 104%. Further, the growth is 93% in the test with UACC-257 melanoma and 95.2% with M14 melanoma.

The values are drawn from PubChem BioAssay (NCI).
